From PubChem BioAssay (NCATS)
Records with an inconclusive call do not appear. A call without a number means that no potency is given here. Active and inactive are the calls of the source. Unless noted, the call rests on the fitted dose curve; in most records, active means well fitted curve in the direction sought with a large enough effect; inconclusive means small, poorly fitted or top-dose-only effect, or another doubt; inactive means no such curve, though single readings can be large; an effect the other way counts as inactive or inconclusive.

Columns and labels:
[1] = Validation of Assay for Modulators of Lamin A Splicing (AID 1459; active means well fitted curve in the direction sought with a large enough effect in the signal ratio; the % refers to the signal ratio;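 further: cells exposed to compound for two days before reading; ratio rise marks activators and ratio drop marks inhibitors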)
Summary of the method: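 Splicing correction read as GFP (500-530 nm) over DsRed2 (575-640 nm) object intensity after 48 h compound exposure of reporter HeLa S3 clones (600 cells/well, 2% FBS medium); ancitabine and cycloheximide titrations, 0.5% DMSO as vehicle.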

[2] = target: DNA repair nuclease/redox regulator APEX1 (Homo sapiens) (UniProt P27695); test: qHTS Validation Assay for Inhibitors of the Human Apurinic/apyrimidinic Endonuclease 1 (APE1) (AID 1705; further: potency means the concentration at half of the fitted maximal effect)
Summary of the method: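 Activity read as rising fluorescence (598 nm emission, 525 nm excitation) from incision of a TAMRA/BHQ-2 duplex carrying a THF abasic site (50 nM). Compound and enzyme sat 15 min at RT before substrate start; signal change between first and third 60-s reads.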

[3] = Counterscreen for APE1 Inhibitors: Fluorescent Dye Displacement Validation Assay (AID 1707)
Summary of the method: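 Counterscreen flags promiscuous DNA binders: compounds displacing ThO from duplex DNA (abasic THF site, 50 nM) reduce 540 nm emission (480 nm excitation). ThO 250 nM final; Tris-HCl pH 7.5 with NaCl, MgCl2 and Tween-20.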

[4] = target: Endonuclease 4 (Escherichia coli (strain K12)) (UniProt P0A6C1); test: Counterscreen for APE1 Inhibitors: qHTS Validation Assay for Inhibitors of Endonuclease IV (AID 1708)
Summary of the method: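 Enzyme (2 nM) + compound, 15 min RT; add 50 nM TAMRA/BHQ-2 THF-site dsDNA; kinetic read ex525/em598, 3 reads/60 s; activity = read 3 − read 1. Buffer Tris pH 7.5, 50 mM NaCl, 2 mM MgCl2, DTT, Tween-20.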

[5] = qHTS for differential inhibitors of proliferation of Plasmodium falciparum line 7G8 (AID 1815);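 further: parasite growth measured after three days of incubation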; further: potency means the concentration at half of the fitted maximal effect
[6] = qHTS for differential inhibitors of proliferation of Plasmodium falciparum line GB4 (AID 1816); conditions: Potency: Plasmodium falciparum GB4 proliferation inhibition;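 further: parasite growth measured after 72 h incubation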; further: potency means the concentration at half of the fitted maximal effect
[7] = qHTS for differential inhibitors of proliferation of Plasmodium falciparum line 3D7 (AID 1876); further: potency means the concentration at half of the fitted maximal effect
[8] = target: alpha-glucosidase (Oryza sativa, rice) (UniProt Q653V4); test: Counterscreen for Glucocerebrosidase Inhibitors: qHTS Assay for Rice alpha-Glucosidase at pH 5.0 (AID 997)
Summary of the method: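 Endpoint fluorogenic assay at pH 5.0: compounds (0.7 nM to 77 uM) titrated against 4 nM rice enzyme and 400 uM 4-MU-alpha-glucoside for 20 min at room temperature; NaOH/glycine stop, read ex 365/em 440 nm, Hill-fitted AC50.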

Chain of DNA repair nuclease/redox regulator APEX1 (Homo sapiens) (P27695 whole entry, looked up): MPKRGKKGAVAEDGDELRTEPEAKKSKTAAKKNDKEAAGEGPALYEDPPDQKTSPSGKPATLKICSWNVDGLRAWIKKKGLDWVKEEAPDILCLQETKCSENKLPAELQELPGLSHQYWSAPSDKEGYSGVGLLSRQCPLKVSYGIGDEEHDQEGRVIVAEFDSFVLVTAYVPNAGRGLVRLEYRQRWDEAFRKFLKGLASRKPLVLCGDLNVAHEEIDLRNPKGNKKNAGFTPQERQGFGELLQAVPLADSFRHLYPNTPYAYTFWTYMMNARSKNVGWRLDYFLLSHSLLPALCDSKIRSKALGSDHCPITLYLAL

In the case of `C=CCN1CCc2c(cc(O)c(O)c2Cl)C(c2ccccc2)C1` (centres undefined), the outcome [1] is reported as “inactive”, the Potency [2] is reported as “inactive” and the Potency [3] is reported as “inactive”. The Potency [4] was “inactive”, the Potency [5] was 5.01 µM (active) and the Potency [6] was 5.01 µM (active). For the same molecule, the Potency [7] was 7.94 µM (active).

In the case of `CC(C)C[C@H](NC(=O)C1OC1C(=O)O)C(=O)NCCCCN=C(N)N` (some centres undefined), the outcome [1] is reported as “inactive”, the Potency [2] is reported as “inactive” and the Potency [3] is reported as “inactive”. For the same molecule, the Potency [4] was “inactive”, the Potency [5] was 4.47 µM (active) and the Potency [6] was 3.16 µM (active). The Potency [7] was 2.51 µM (active).

For `CC(C)C[C@H](NC(=O)[C@H](O)[C@H](N)Cc1ccccc1)C(=O)O`, the outcome [1] was “inactive”, the Potency [2] was “inactive” and the Potency [3] was “inactive”. For the same molecule, the Potency [4] was “inactive”, the Potency [5] was “inactive” and the Potency [6] was “inactive”. The Potency [7] was “inactive”.

In the case of `COC(=O)C(C)(N)Cc1ccc(O)cc1` (centres undefined), the outcome [1] is reported as “inactive”, the Potency [3] is reported as “inactive” and the Potency [4] is reported as “inactive”. The Potency [6] was 14.1 µM (active).

With `CN(C)C(=O)/N=N/C(=O)N(C)C` the outcome [1] was “inactive”, the Potency [3] was “inactive” and the Potency [4] was “inactive”. The Potency [5] was “inactive”, the Potency [6] was “inactive” and the Potency [7] was “inactive”.

With `OC[C@H]1NC[C@@H](O)[C@@H]1O` the outcome [1] was “inactive”, the Potency [3] was “inactive” and the Potency [4] was “inactive”. The Potency [5] was “inactive”, the Potency [6] was “inactive” and the Potency [7] was “inactive”.

For `N#C/C(=C\c1ccc(O)c(O)c1)C(=O)NCCCNC(=O)/C(C#N)=C/c1ccc(O)c(O)c1`, the outcome [8] was “inactive”, the outcome [1] was “inactive” and the Potency [2] was “inactive”.

In the case of `COc1cc(C(O)C(=O)O)ccc1O` (centres undefined), the outcome [1] is reported as “inactive”, the Potency [3] is reported as “inactive” and the Potency [4] is reported as “inactive”. For the same molecule, the Potency [5] was “inactive”, the Potency [6] was “inactive” and the Potency [7] was “inactive”.

For `CCCc1c(-c2ccc(O)cc2)nn(-c2ccc(O)cc2)c1-c1ccc(O)cc1`, the outcome [1] was “inactive”, the Potency [2] was “inactive” and the Potency [3] was “inactive”. For the same molecule, the Potency [6] was “inactive” and the Potency [7] was “inactive”.

With `CNc1ncnc2c1ncn2[C@H]1C[C@H](OP(=O)(O)O)[C@@H](COP(=O)(O)O)O1` the outcome [1] was “inactive”, the Potency [2] was “inactive” and the Potency [3] was “inactive”. The Potency [5] was “inactive”, the Potency [6] was “inactive” and the Potency [7] was “inactive”.

For `c1ccc2c(c1)CC(N1CCN(c3cccc4c3OCCO4)CC1)C2`, the outcome [8] was “inactive”, the outcome [1] was “inactive” and the Potency [2] was “inactive”. The Potency [3] was “inactive” and the Potency [7] was 12.6 µM (active).

For `N[C@@H](Cc1ccc(O)c(I)c1)C(=O)O`, the outcome [8] was “inactive”, the outcome [1] was “inactive” and the Potency [2] was “inactive”. The Potency [3] was “inactive”, the Potency [5] was “inactive” and the Potency [6] was “inactive”. The Potency [7] was “inactive”.

In the case of `COC(=O)C1=C(C)NC(C)=C([N+](=O)[O-])C1c1ccccc1C(F)(F)F` (centres undefined), the outcome [1] is reported as “inactive”, the Potency [3] is reported as “inactive” and the Potency [4] is reported as “inactive”.

For `O=c1[nH]c2cc(Cl)ccc2c(O)c1-c1ccc(Oc2ccccc2)cc1`, the outcome [1] was “inactive”, the Potency [3] was “inactive” and the Potency [4] was “inactive”. For the same molecule, the Potency [5] was “inactive” and the Potency [7] was “inactive”.

With `N#CC(C#N)=C(N)/C(C#N)=C/c1ccc(O)cc1` the outcome [8] was “inactive”, the outcome [1] was “inactive” and the Potency [2] was “inactive”. The Potency [3] was “inactive”.

With `CO/N=C(\C(=O)N[C@@H]1C(=O)N2C(C(=O)O)=C(CSc3nc(=O)c(O)nn3C)CSC12)c1csc(N)n1` (some centres undefined) the outcome [1] was “inactive”, the Potency [3] was “inactive” and the Potency [5] was “inactive”. The Potency [6] was “inactive” and the Potency [7] was “inactive”.

With `CNC(=O)c1cc2c(cn1)[nH]c1ccccc12` the outcome [1] was “inactive”, the Potency [3] was “inactive” and the Potency [4] was “inactive”. For the same molecule, the Potency [5] was 12.6 µM (active).

For `Cn1cc(C(=O)OCC2CCN(CCNS(C)(=O)=O)CC2)c2ccccc21`, the outcome [8] was “inactive”, the outcome [1] was “inactive” and the Potency [2] was “inactive”. For the same molecule, the Potency [3] was “inactive” and the Potency [5] was 10 µM (active).

For `OCC1NCC(O)C(O)C1O` (centres undefined), the outcome [1] was “inactive”, the Potency [3] was “inactive” and the Potency [5] was “inactive”. For the same molecule, the Potency [6] was “inactive” and the Potency [7] was “inactive”.

For `CC(N)(Cc1ccc(O)c(O)c1)C(=O)O` (centres undefined), the outcome [1] was “inactive”, the Potency [3] was “inactive” and the Potency [5] was “inactive”. The Potency [7] was “inactive”.

With `NC(=O)CC[C@H](N)C(=O)O` the outcome [1] was “inactive”, the Potency [2] was “inactive” and the Potency [3] was “inactive”. For the same molecule, the Potency [5] was “inactive”, the Potency [6] was “inactive” and the Potency [7] was “inactive”.

In the case of `COC(=O)[C@H](NC(=O)c1cc(-c2ccccc2)nc2ccccc12)c1ccccc1`, the outcome [8] is reported as “inactive”, the outcome [1] is reported as “inactive” and the Potency [2] is reported as “inactive”. For the same molecule, the Potency [3] was “inactive”, the Potency [5] was 11.2 µM (active) and the Potency [7] was “inactive”.

In the case of `NC1CCN(O)C1=O` (centres undefined), the outcome [1] is reported as “inactive”, the Potency [3] is reported as “inactive” and the Potency [4] is reported as “inactive”. The Potency [5] was “inactive”, the Potency [6] was “inactive” and the Potency [7] was “inactive”.

For `CC[C@H](NC(=O)c1c(C)c(-c2ccccc2)nc2ccccc12)c1ccccc1`, the outcome [8] was “inactive”, the outcome [1] was “inactive” and the Potency [3] was “inactive”. The Potency [4] was “inactive”, the Potency [5] was 7.08 µM (active) and the Potency [6] was 11.2 µM (active).

With `N=C(N)c1ccc(N)cc1` the outcome [8] was “inactive”, the outcome [1] was “inactive” and the Potency [3] was “inactive”. For the same molecule, the Potency [4] was “inactive”, the Potency [5] was “inactive” and the Potency [7] was “inactive”.

For `C[C@H](NC(=O)/C(C#N)=C/c1ccc(O)c(O)c1)c1ccccc1`, the outcome [8] was “inactive”, the outcome [1] was “inactive” and the Potency [2] was “inactive”. For the same molecule, the Potency [3] was “inactive”, the Potency [5] was 7.08 µM (active) and the Potency [6] was 11.2 µM (active). For the same molecule, the Potency [7] was 14.1 µM (active).

For `C=CCn1c(=O)c2c(nc(-c3ccc(S(=O)(=O)O)cc3)n2C)n(C)c1=O`, the outcome [8] was “inactive”, the outcome [1] was “inactive” and the Potency [2] was “inactive”. For the same molecule, the Potency [3] was “inactive”, the Potency [5] was “inactive” and the Potency [6] was “inactive”. For the same molecule, the Potency [7] was “inactive”.

For `CCCCCCCCCCC/C=C\C(C)(C)/C=C\CCCC(=O)O`, the outcome [8] was “inactive”, the outcome [1] was “inactive” and the Potency [2] was 35.5 µM (active). For the same molecule, the Potency [3] was “inactive”, the Potency [6] was “inactive” and the Potency [7] was “inactive”.

For `O=C1NC(=O)c2cc(Nc3ccccc3)c(Nc3ccccc3)cc21`, the outcome [8] was “inactive”, the outcome [1] was “inactive” and the Potency [2] was “inactive”. The Potency [3] was “inactive”, the Potency [5] was 8.91 µM (active) and the Potency [6] was 10 µM (active). For the same molecule, the Potency [7] was 12.6 µM (active).

For `COc1cc(N)c(Cl)cc1C(=O)OCCN1CCCCC1`, the outcome [8] was “inactive”, the outcome [1] was “inactive” and the Potency [2] was “inactive”. For the same molecule, the Potency [3] was “inactive” and the Potency [7] was “inactive”.

With `O=[N+]([O-])c1cccc2c(Br)[nH]nc12` the outcome [8] was “inactive”, the outcome [1] was “inactive” and the Potency [2] was “inactive”. The Potency [3] was “inactive”, the Potency [5] was “inactive” and the Potency [7] was “inactive”.

With `NC1(C(=O)O)CCCCC1` the outcome [8] was “inactive”, the outcome [1] was “inactive” and the Potency [2] was “inactive”. For the same molecule, the Potency [3] was “inactive”, the Potency [5] was “inactive” and the Potency [6] was “inactive”. The Potency [7] was “inactive”.
